Read-out in experiment [1]: Vascular cell adhesion molecule 1 (VCAM1), VCAM1 (gene 7412)
Kind of experiment: BSK_4H_VCAM1: BioMAP Diversity Plus: 4H Assay for Vascular cell adhesion molecule 1 (VCAM1) Biomarker Activity (AID 2283033).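 On outcome: cell-surface VCAM-1 protein measured by ELISA.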 The settings on record: primary human endothelial cells (HUVEC); actives raise or lower the signal. The essentials:
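Primary human umbilical vein endothelial cells were exposed to chemicals for 24 h, after which VCAM-1 was quantified by ELISA. Responses were fitted bidirectionally against DMSO as negative control and activity baseline.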

Read-out in experiment [2]: Interferon-gamma inducible Protein 10 (IP10), CXCL10 (gene 3627)
Kind of experiment: BSK_BE3C_IP10: BioMAP Diversity Plus: BE3C Assay for Interferon-gamma inducible Protein 10 (IP10) Biomarker Activity (AID 2283034). As to conditions: primary human bronchial epithelial cells; actives raise or lower the signal. The gist of the method:
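Human primary bronchial epithelial cells were exposed to chemicals for 24 hours, after which IP-10 levels were measured by ELISA. Data were fitted bidirectionally against DMSO, which served as the negative control and activity baseline.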

Read-out in experiment [3]: Monokine induced gamma interferon (MIG), CXCL9 (gene 4283)
Kind of experiment: BSK_BE3C_MIG: BioMAP Diversity Plus: BE3C Assay for Monokine induced gamma interferon (MIG) Biomarker Activity (AID 2283035).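 On outcome: MIG protein measured by ELISA in BE3C cultures after 24 h of dosing.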 As to conditions: primary human bronchial epithelial cells; actives raise or lower the signal. The essentials:
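MIG level was determined by ELISA after 24 h chemical treatment of primary human bronchial epithelial cells. Values were fitted bidirectionally with DMSO as the negative control and activity baseline.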

Read-out in experiment [4]: Transforming growth factor beta 1 (TGFb1), TGFB1 (gene 7040)
Kind of experiment: BSK_BE3C_TGFb1: BioMAP Diversity Plus: BE3C Assay for Transforming growth factor beta 1 (TGFb1) Biomarker Activity (AID 2283036). As to conditions: primary human bronchial epithelial cells; actives raise or lower the signal. The gist of the method:
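Human primary bronchial epithelial cells (BE3C system) were dosed with chemical and TGF-b1 levels measured by ELISA at 24 h. Activity was fitted bidirectionally relative to DMSO negative control as baseline.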

Read-out in experiment [5]: urokinase plasminogen activator (uPA), PLAU (gene 5328)
Description: BSK_BE3C_uPA: BioMAP Diversity Plus: BE3C Assay for urokinase plasminogen activator (uPA) Biomarker Activity (AID 2283038).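 On outcome: uPA protein level quantified by ELISA in cell cultures; uPA read one day after compound addition.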 The settings on record: primary human bronchial epithelial cells; actives raise or lower the signal. The gist of the method: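 ELISA for uPA on human primary bronchial epithelial cultures 24 h post-treatment, gain or loss against DMSO. Parallel SRB staining (0.1% after 10% TCA fixation, 560 nm) assessed overt cytotoxicity.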

Read-out in experiment [6]: Urokinase-type plasminogen activator receptor (uPAR), PLAUR (gene 5329)
Kind of experiment: BSK_BE3C_uPAR: BioMAP Diversity Plus: BE3C Assay for Urokinase-type plasminogen activator receptor (uPAR) Biomarker Activity (AID 2283039).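 On outcome: uPAR protein level measured by ELISA on the cells; cells exposed to compound for one day before measurement.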 The settings on record: primary human bronchial epithelial cells; actives raise or lower the signal. The essentials:
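Primary human bronchial epithelial cells were dosed with chemical and harvested 24 h later; uPAR was quantified by ELISA. Activity was fitted bidirectionally against DMSO as negative control and baseline.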

Read-out in experiment [7]: Interleukin-6 (IL6), IL6 (gene 3569)
Kind of experiment: BSK_CASM3C_IL6: BioMAP Diversity Plus: CASM3C Assay for Interleukin-6 (IL6) Biomarker Activity for (AID 2283040). As to conditions: primary human coronary artery smooth muscle cells; actives raise or lower the signal.

Read-out in experiment [8]: Tissue plasminogen activator (tPA), PLAT (gene 5327)
Description: BSK_BE3C_tPA: BioMAP Diversity Plus: BE3C Assay for Tissue plasminogen activator (tPA) Biomarker Activity (AID 2283041).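 On outcome: tPA level quantified by ELISA one day after compound addition.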 The settings on record: primary human bronchial epithelial cells; actives raise or lower the signal. The gist of the method: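 Human primary bronchial epithelial cells were dosed with chemical and tPA biomarker levels measured by ELISA 24 hours later. Activity was fitted bidirectionally against DMSO as negative control and baseline.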

Read-out in experiment [9]: Interleukin-8 (IL8), CXCL8 (gene 3576)
Kind of experiment: BSK_CASM3C_IL8: BioMAP Diversity Plus: CASM3C Assay for Interleukin-8 (IL8) Biomarker Activity (AID 2283042).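 Further: IL-8 protein level quantified by ELISA.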 As to conditions: primary human coronary artery smooth muscle cells; actives raise or lower the signal.

Read-out in experiment [10]: Human Leukocyte Antigen - DR isotype (HLADR), HLA-DRA (gene 3122)
Description: BSK_CASM3C_HLADR: BioMAP Diversity Plus: CASM3C Assay for Human Leukocyte Antigen - DR isotype (HLADR) Biomarker Activity (AID 2283043).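 Further: cell-surface HLA-DR protein level quantified by ELISA.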 As to conditions: primary human coronary artery smooth muscle cells; actives raise or lower the signal.

Read-out in experiment [11]: Macrophage colony-stimulating factor (MCSF), CSF1 (gene 1435)
Description: BSK_CASM3C_MCSF: BioMAP Diversity Plus: CASM3C Assay for Macrophage colony-stimulating factor (MCSF) Biomarker Activity (AID 2283044).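 Further: M-CSF protein amount quantified by ELISA after 24 h exposure.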 As to conditions: primary human coronary artery smooth muscle cells; actives raise or lower the signal.

Read-out in experiment [12]: Low-density lipoprotein receptor (LDLR), LDLR (gene 3949)
Kind of experiment: BSK_CASM3C_LDLR: BioMAP Diversity Plus: CASM3C Assay for Low-density lipoprotein receptor (LDLR) Biomarker Activity (AID 2283045).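 Further: LDLR protein level on the cell surface quantified by ELISA.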 As to conditions: primary human coronary artery smooth muscle cells; actives raise or lower the signal.

The nature of experiment [13]: BSK_CASM3C_Proliferation: Cell Proliferation Assessment in the BioMAP Diversity Plus: CASM3C Assay (AID 2283047).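 Further: sulforhodamine B total protein stain as relative cell number at 560 nm; sub-confluent cells exposed 48 h before staining; fitted both ways against DMSO so gain or loss of cell number.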 The settings on record: primary human coronary artery smooth muscle cells.
Read-out in experiment [14]: Monokine induced gamma interferon (MIG), CXCL9 (gene 4283)
Description: BSK_CASM3C_MIG: BioMAP Diversity Plus: CASM3C Assay for Monokine induced gamma interferon (MIG) Biomarker Activity (AID 2283048).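 Further: MIG protein level measured by ELISA.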 As to conditions: primary human coronary artery smooth muscle cells; actives raise or lower the signal.

Read-out in experiment [15]: serum amyloid A (SAA), SAA1 (gene 6288)
Description: BSK_CASM3C_SAA: BioMAP Diversity Plus: CASM3C Assay for serum amyloid A (SAA) Biomarker Activity (AID 2283049).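 Further: SAA protein level quantified by ELISA.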 The settings on record: primary human coronary artery smooth muscle cells; actives raise or lower the signal.

Experiment [16] in a line: BSK_CASM3C_SRB: Viability Assessment in the BioMAP Diversity Plus: CASM3C Assay (AID 2283050).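 Further: total protein by SRB staining as cytotoxicity measure in parallel cultures.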 As to conditions: primary human coronary artery smooth muscle cells.
Read-out in experiment [17]: Thrombomodulin, THBD (gene 7056)
Kind of experiment: BSK_CASM3C_Thrombomodulin: BioMAP Diversity Plus: CASM3C Assay for Thrombomodulin Biomarker Activity (AID 2283051).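 Further: thrombomodulin protein level measured by ELISA 24 h after dosing.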 The settings on record: primary human coronary artery smooth muscle cells; actives raise or lower the signal.

Read-out in experiment [18]: Tissue Factor, F3 (gene 2152)
Kind of experiment: BSK_CASM3C_TissueFactor: BioMAP Diversity Plus: CASM3C Assay for Tissue Factor Biomarker Activity (AID 2283052).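 Further: cell surface tissue factor protein level read by ELISA.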 As to conditions: primary human coronary artery smooth muscle cells; actives raise or lower the signal.

Read-out in experiment [19]: Monocyte Chemoattractant Protein-1 (MCP1), CCL2 (gene 6347)
Kind of experiment: BSK_CASM3C_MCP1: BioMAP Diversity Plus: CASM3C Assay for Monocyte Chemoattractant Protein-1 (MCP1) Biomarker Activity (AID 2283046).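 Further: MCP-1 level quantified by ELISA 24 h after dosing.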 As to conditions: primary human coronary artery smooth muscle cells; actives raise or lower the signal.

Read-out in experiment [20]: Plasminogen activator inhibitor-1 (PAI1), SERPINE1 (gene 5054)
Description: BSK_BE3C_PAI1: BioMAP Diversity Plus: BE3C Assay for Plasminogen activator inhibitor-1 (PAI1) Biomarker Activity (AID 2283037). The settings on record: primary human bronchial epithelial cells; actives raise or lower the signal. The gist of the method: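 Human primary bronchial epithelial cells were exposed to chemical for 24 h, then PAI-1 was quantified by ELISA. Activity was fitted bidirectionally relative to the DMSO negative control baseline.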

The source holds several records for some structures; these can differ, active in one and inactive in another. Calls of active or inactive are those of the source. How the source made its calls: active means hit-call score of the fitted dose curve at least 0.9, where 1 is the maximum; inactive means score below 0.9.

As to `CC(C)(c1ccccc1)c1ccc(O)c(C(C)(C)c2ccccc2)c1`, the AC50 in [1] is 8.48 µM (active); in experiment [2], 12 µM (active); in experiment [3], 22.7 µM (active); in experiment [4], 16.8 µM (active); in experiment [5] it was 16.2 µM (active); in experiment [6] it was 29.3 µM (active). Also, the AC50 is 26.4 µM (active) in experiment [7]; 14.7 µM (active) in [8]; 28.5 µM (active) in experiment [9]; 25.8 µM (active) in experiment [10]; 25.3 µM (active) in [11]; 28.2 µM (active) in experiment [12]. Besides, the AC50 is 7.92 µM (active) in experiment [13]; 29.4 µM (active) in experiment [14]; 23.6 µM (active) in [15]; 26.8 µM (active) in experiment [16]; 34.3 µM (active) in experiment [17]; 16.4 µM (active) in [18].
For the compound `CCOP(=S)(OCC)Oc1nc(Cl)c(Cl)cc1Cl`, the figures for the AC50 in [1] and in experiment [17] were 15.8 µM (active) and 26.9 µM (active), respectively. Besides, the result in experiment [2], in experiment [3], in [4], in experiment [5], in [6] and in experiment [7] was inactive. The outcome in experiment [8], in experiment [9], in experiment [10], in [11], in experiment [12] and in experiment [19] was inactive. In addition, the result in experiment [13], in experiment [14], in [15], in experiment [16] and in experiment [18] was inactive.
As for `O=C(O)CCC(F)(C(F)(F)F)C(F)(F)F`, the result in experiment [1], in experiment [2], in [3], in experiment [20], in experiment [5] and in [6] was inactive. Moreover, the outcome in experiment [7], in [8], in experiment [9], in [10], in [11] and in experiment [12] was inactive. The result in experiment [19], in [13], in experiment [14], in experiment [15], in [16] and in experiment [17] was inactive. Further, in experiment [18], the result was inactive. Also, the figures for the AC50 in experiment [11] and in experiment [15] were 23.9 µM (active) and 17.9 µM (active), respectively.
For the compound `C[C@@H]1C[C@@H]([C@H](O)CC2CC(=O)NC(=O)C2)C(=O)[C@@H](C)C1`, the half-maximal activity concentration (AC50) was 17.7 µM (active) in experiment [1]; 8.61 µM (active) in experiment [2]; 14.4 µM (active) in [3]; 2.83 µM (active) in experiment [4]; 6.45 µM (active) in [5]; 4.03 µM (active) in [6]. Moreover, the AC50 is 1.27 µM (active) in experiment [7]; 2.91 µM (active) in experiment [8]; 6.03 µM (active) in experiment [9]; 1.84 µM (active) in experiment [10]; 4.28 µM (active) in experiment [11]; 0.791 µM (active) in [12]. Further, the AC50 is 9.46 µM (active) in experiment [19], 1.63 µM (active) in experiment [13], 1.78 µM (active) in [14] and 8.63 µM (active) in experiment [16]. The result in experiment [15], in experiment [17] and in [18] was inactive.

As a reminder, the AC50 is the concentration at which the activity in the assay is half-maximal.

These data come from PubChem BioAssay (EPA / NIEHS).
